Test results: the supplement of paper PMC11732987, “Enantioselective OTUD7B fragment discovery through chemoproteomics screening and high-throughput optimisation” (Communications Chemistry, 2025)

Columns and labels:
Experiment in all cases: log2 ratio of Biotin-Ahx-Ub-VS probe labelling (fragment/DMSO); higher = less target engagement (more negative = stronger competition), active = hit call of the paper (q ≤ 0.05, log2 ratio ≤ -1)
Conditions in all cases: compound concentration: 200 uM; treatment time: 3 h
USP42 = molecular target: T1, USP42 (UniProt Q9H9J4)
T1 sequence (whole entry): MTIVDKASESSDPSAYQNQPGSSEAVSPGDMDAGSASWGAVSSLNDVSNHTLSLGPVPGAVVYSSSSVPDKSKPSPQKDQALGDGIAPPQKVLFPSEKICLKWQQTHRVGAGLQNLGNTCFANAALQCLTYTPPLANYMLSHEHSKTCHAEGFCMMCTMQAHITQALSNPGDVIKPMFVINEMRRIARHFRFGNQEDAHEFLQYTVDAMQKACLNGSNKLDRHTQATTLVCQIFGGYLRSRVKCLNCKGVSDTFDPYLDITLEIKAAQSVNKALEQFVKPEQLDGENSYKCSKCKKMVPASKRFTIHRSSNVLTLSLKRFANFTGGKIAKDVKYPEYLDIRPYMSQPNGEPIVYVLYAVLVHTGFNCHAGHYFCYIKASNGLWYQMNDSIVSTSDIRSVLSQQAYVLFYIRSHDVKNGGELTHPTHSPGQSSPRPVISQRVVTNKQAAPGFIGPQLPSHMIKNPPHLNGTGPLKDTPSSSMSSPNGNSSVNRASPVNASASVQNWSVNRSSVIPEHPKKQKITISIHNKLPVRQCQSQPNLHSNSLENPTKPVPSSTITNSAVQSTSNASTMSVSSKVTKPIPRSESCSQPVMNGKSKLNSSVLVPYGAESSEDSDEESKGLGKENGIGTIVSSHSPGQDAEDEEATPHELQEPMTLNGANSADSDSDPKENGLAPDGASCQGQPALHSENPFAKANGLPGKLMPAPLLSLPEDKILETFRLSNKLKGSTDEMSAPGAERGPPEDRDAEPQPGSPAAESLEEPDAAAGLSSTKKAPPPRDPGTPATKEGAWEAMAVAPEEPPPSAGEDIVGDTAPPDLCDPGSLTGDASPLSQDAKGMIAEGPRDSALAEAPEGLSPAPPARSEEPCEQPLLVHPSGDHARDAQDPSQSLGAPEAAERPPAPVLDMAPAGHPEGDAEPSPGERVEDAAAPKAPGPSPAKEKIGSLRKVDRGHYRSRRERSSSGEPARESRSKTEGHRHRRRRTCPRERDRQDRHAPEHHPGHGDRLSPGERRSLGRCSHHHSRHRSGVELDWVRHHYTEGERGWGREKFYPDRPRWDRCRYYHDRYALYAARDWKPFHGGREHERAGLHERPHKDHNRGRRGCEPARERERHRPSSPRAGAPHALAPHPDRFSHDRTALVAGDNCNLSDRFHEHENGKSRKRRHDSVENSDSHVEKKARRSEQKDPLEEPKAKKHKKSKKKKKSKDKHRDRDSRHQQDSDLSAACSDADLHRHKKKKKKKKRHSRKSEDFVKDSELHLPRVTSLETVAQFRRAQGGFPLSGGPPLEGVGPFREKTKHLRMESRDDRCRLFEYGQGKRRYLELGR
In short: (§1)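 HEK293T lysate (495 µg per sample, in Tris/CHAPS/IGEPAL buffer with protease inhibitors) was treated in triplicate with fragment at 200 µM or with DMSO for 3 h. It was then treated with Biotin-Ahx-Ub-VS (0.5 µM final) for 1 h. Labelled DUBs were NeutrAvidin-enriched, digested with LysC and trypsin, and run by diaPASEF LC-MS/MS. Spectronaut label-free quantities were global-median-normalised. Values are average log2 ratios fragment/DMSO by unpaired t-test, using proteins with ≥2 unique peptides.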

USP46 = USP46 (UniProt P62068)
In short: as §1

USP47 = molecular target: T2, USP47 (UniProt Q96K76)
T2 sequence (whole entry): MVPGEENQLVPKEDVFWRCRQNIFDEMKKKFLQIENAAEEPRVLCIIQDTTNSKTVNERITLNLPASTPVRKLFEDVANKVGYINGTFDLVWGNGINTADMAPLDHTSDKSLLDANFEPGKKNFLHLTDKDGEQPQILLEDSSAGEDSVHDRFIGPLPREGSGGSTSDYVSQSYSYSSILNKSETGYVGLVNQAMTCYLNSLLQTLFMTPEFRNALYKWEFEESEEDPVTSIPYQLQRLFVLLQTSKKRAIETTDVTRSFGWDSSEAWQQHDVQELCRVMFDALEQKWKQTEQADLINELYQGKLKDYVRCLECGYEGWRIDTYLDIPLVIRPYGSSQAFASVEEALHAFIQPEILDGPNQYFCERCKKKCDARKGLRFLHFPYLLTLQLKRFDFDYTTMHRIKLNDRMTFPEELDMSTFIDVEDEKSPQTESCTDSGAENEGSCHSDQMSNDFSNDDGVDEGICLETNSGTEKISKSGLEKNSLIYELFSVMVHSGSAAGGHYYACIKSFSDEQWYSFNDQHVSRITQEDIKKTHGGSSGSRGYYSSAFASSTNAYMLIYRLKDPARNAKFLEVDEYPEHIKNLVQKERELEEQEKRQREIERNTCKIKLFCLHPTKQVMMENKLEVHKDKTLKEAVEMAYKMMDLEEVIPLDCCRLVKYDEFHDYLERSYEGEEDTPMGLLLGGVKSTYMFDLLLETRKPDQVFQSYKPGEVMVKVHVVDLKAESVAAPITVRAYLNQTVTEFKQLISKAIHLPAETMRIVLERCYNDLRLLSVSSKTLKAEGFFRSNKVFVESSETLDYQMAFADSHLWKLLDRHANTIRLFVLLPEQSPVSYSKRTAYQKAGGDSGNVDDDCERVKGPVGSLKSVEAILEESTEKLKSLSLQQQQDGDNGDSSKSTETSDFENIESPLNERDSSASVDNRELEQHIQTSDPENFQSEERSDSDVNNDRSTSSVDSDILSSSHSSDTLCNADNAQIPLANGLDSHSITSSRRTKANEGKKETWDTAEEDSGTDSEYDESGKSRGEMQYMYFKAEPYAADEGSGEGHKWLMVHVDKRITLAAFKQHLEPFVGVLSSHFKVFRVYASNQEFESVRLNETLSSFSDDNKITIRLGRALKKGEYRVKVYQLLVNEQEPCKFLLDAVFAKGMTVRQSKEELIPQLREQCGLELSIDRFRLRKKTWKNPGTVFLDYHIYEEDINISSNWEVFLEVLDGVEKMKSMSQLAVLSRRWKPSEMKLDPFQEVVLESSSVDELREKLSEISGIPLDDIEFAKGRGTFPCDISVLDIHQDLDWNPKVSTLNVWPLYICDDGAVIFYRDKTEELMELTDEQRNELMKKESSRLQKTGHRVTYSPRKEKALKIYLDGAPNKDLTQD
In short: as §1

USP48 = molecular target: T3, USP48 (UniProt Q86UV5)
T3 sequence (whole entry): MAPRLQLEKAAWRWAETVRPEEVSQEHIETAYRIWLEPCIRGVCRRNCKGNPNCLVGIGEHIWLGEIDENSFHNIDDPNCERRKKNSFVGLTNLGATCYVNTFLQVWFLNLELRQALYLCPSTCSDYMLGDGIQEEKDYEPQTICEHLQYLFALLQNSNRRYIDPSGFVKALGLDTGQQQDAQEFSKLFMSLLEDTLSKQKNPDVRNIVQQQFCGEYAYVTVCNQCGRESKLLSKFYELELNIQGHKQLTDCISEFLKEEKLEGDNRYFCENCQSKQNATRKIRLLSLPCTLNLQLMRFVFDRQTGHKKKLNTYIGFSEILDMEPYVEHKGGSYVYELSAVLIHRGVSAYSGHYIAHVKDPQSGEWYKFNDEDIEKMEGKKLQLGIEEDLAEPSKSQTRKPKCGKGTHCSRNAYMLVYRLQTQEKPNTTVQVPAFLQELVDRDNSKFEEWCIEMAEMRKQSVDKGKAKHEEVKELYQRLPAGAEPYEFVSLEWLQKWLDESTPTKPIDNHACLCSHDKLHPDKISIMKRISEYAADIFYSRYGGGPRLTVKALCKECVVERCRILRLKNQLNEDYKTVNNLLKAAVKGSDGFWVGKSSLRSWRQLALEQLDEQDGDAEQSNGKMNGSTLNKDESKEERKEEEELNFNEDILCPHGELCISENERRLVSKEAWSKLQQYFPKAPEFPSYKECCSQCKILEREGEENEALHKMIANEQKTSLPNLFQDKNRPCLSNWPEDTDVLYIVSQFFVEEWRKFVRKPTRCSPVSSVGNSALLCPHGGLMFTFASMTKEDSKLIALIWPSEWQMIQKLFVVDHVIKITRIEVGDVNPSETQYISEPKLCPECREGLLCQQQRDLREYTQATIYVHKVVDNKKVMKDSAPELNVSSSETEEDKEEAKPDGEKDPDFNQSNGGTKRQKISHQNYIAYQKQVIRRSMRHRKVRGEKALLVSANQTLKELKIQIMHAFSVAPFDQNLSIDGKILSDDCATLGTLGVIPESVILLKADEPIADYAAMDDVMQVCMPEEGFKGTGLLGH
In short: as §1

USP5 = molecular target: T4, USP5 (UniProt P45974)
T4 sequence (whole entry): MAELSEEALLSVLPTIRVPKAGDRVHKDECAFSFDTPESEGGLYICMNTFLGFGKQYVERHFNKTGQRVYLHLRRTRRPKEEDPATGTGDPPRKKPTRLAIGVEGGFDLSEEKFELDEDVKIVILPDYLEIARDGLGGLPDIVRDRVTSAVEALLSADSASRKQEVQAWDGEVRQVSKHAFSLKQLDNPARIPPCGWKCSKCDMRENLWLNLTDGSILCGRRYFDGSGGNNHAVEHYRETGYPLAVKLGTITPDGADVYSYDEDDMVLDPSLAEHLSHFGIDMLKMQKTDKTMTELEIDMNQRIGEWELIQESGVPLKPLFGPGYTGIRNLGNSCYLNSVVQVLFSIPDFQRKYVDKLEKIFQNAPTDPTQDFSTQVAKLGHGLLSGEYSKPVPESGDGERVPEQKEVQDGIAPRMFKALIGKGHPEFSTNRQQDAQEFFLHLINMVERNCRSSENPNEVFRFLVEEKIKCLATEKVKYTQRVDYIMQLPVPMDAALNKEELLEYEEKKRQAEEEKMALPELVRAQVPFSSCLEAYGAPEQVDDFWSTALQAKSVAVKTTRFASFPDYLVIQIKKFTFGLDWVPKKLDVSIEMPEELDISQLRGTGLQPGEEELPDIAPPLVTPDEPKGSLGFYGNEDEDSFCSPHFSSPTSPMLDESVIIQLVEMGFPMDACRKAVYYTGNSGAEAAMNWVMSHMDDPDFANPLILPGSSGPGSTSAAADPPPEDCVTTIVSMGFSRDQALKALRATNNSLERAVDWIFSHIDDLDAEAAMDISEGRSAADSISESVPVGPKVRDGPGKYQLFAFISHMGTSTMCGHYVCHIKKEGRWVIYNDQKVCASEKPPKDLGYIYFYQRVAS
In short: as §1

USP54 = USP54 (UniProt Q70EL1)
In short: as §1

USP7 = USP7 (UniProt Q93009)
In short: as §1

USP8 = molecular target: T5, USP8 (UniProt P40818)
T5 sequence (whole entry): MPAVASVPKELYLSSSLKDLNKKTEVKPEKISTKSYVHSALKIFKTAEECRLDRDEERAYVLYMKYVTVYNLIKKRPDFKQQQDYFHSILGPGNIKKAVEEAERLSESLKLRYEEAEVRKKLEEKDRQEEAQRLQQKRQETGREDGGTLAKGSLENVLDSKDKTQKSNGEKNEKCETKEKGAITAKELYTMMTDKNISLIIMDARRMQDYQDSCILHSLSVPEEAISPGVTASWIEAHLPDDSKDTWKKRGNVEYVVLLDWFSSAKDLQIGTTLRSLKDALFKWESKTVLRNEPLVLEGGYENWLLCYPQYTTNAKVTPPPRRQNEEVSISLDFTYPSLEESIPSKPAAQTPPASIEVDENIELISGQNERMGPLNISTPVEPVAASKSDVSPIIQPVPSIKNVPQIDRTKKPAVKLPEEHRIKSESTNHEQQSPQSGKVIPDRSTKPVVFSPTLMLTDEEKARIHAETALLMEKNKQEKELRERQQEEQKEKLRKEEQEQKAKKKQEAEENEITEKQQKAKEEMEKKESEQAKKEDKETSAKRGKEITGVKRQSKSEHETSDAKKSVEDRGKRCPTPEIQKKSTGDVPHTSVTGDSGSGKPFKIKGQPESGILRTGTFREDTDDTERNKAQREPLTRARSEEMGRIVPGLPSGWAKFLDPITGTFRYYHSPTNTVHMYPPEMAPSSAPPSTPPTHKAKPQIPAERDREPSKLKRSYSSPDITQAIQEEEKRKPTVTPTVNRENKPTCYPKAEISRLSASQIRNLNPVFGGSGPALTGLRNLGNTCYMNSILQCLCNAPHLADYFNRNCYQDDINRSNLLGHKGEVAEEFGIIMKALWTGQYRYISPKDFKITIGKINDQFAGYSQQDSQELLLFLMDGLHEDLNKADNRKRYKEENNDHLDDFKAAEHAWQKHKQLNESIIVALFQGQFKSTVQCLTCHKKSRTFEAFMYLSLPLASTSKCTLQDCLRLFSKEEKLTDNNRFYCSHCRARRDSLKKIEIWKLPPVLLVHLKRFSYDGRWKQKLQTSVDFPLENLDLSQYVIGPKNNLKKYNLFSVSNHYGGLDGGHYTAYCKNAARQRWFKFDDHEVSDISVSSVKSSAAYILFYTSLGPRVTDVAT
In short: as §1

Measured: log2 ratio of Biotin-Ahx-Ub-VS probe labelling

Sequence of USP54 (Q70EL1 whole entry): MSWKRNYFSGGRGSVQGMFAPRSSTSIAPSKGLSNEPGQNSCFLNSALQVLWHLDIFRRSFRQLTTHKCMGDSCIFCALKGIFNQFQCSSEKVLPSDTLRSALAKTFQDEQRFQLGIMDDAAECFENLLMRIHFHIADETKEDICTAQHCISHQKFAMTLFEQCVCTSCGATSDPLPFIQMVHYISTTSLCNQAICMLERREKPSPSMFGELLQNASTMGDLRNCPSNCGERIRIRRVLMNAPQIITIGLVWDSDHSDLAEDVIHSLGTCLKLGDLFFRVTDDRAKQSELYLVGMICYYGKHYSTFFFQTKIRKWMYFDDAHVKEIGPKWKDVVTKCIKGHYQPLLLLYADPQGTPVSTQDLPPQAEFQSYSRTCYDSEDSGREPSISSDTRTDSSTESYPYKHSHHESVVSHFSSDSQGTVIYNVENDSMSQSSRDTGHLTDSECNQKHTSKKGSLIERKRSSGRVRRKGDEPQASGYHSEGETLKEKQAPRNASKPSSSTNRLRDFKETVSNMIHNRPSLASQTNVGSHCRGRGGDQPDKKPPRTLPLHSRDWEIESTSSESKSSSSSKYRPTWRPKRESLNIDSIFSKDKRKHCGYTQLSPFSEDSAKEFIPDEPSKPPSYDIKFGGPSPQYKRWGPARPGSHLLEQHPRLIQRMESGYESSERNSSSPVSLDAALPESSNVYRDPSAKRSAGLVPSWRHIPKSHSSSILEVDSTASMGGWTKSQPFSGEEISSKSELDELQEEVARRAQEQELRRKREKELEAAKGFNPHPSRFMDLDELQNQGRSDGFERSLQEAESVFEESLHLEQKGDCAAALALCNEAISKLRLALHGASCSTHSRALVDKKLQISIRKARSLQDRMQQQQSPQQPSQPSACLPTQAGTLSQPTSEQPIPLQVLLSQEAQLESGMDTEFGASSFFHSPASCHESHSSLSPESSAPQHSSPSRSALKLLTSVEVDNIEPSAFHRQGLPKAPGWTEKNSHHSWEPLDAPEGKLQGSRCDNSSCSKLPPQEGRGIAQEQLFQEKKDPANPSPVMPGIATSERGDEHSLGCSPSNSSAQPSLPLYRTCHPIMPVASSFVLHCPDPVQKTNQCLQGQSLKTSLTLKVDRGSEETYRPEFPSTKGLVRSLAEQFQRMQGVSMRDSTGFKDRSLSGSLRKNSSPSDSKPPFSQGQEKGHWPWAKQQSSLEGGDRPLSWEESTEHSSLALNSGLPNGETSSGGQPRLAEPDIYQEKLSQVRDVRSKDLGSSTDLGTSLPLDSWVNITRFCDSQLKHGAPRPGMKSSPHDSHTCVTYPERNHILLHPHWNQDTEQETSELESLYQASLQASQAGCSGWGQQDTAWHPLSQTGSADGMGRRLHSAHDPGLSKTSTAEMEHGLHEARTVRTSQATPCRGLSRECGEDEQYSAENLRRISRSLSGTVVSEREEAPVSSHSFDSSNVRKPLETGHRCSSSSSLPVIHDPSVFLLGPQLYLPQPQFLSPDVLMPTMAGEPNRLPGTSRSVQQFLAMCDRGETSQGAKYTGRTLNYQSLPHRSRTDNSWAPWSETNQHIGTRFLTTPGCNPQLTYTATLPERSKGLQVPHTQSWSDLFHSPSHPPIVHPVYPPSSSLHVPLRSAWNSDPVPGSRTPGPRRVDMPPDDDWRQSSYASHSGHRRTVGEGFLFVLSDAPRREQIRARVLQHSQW
Sequence of USP46 (P62068 whole entry): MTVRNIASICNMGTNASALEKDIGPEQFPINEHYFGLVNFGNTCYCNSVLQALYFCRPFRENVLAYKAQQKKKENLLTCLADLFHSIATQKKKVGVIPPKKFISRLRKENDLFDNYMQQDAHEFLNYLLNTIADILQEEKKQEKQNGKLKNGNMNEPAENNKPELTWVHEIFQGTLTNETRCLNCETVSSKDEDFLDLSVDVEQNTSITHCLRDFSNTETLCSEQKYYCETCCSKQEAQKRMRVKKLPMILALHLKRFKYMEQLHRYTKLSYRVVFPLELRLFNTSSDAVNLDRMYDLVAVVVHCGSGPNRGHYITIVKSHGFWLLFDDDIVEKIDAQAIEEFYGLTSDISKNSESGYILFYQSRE
Sequence of USP7 (Q93009 whole entry, looked up): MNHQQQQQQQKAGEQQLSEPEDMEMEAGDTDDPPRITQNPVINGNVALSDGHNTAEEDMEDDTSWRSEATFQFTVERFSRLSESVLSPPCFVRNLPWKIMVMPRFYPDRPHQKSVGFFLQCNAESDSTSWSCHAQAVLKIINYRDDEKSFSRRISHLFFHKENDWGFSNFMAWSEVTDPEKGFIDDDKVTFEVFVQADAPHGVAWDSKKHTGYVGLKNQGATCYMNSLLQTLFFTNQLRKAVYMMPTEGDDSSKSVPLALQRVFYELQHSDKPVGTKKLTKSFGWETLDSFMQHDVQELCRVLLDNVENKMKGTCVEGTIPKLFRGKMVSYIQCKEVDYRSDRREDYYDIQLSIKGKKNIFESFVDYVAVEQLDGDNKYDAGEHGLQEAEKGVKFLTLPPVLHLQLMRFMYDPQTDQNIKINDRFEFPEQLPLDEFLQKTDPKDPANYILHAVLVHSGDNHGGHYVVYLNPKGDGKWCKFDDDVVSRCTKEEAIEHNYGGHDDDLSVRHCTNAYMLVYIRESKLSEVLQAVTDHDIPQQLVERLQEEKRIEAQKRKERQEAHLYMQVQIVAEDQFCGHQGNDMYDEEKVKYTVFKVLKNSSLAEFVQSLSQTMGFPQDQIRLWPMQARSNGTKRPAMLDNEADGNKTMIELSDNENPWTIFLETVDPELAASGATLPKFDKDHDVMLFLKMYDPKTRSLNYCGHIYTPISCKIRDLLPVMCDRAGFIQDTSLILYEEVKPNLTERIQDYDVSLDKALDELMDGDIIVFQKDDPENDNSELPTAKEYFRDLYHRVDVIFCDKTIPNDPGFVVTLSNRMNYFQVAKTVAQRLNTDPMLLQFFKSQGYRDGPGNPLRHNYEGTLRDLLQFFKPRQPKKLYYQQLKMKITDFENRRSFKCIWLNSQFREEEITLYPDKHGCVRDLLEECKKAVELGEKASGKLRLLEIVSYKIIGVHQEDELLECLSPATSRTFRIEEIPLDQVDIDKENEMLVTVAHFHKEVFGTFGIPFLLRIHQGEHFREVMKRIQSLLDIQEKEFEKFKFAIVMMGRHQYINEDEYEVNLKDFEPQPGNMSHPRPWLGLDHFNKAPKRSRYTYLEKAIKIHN

Cc1ccc(C)c(NC(=O)CCl)c1
inactive: USP42 0.248 | USP46 -0.456 | USP47 -0.823 | USP48 -0.558 | USP5 -0.353 | USP54 -0.00643 | USP7 -0.537 | USP8 -0.263
